HT1080NT lethal – qHTS for induction of synthetic lethality in tumor cells producing 2HG: qHTS for the HT-1080-NT fibrosarcoma cell line | hit rate 1.6% among 360,000 | AID 686970, 2013 | Potency, µM (highest dose often 46.1 µM), for inactives: top-dose activity, negative = less viability, hits mostly cytotoxic | HT-1080-NT fibrosarcoma viability, CellTiter-Glo ATP luminescence, 48 h;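 further: NT is the 2HG producing partner of a matched IDH1 knockdown line; 0% = DMSO-treated cells and -100% = media-only wells without cells; nearly all actives have a fitted effect of over 55% in size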
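Luminescent CellTiter-Glo readout after 48 hours of compound exposure at 37 degrees C defined viability of HT-1080-NT cells. Activity was normalized to DMSO wells and cell-free media wells; concentration-response curves were fitted and assigned curve classes.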
KB-3-1 tox – qHTS assay for MDR1-selective chemotherapeutics: Primary screen using the parental adenocarcinoma cell KB-3-1 | KB-3-1 viability, CellTiter-Glo ATP luminescence, 72 h | hit rate 1.4% among 400,000 | Potency, µM (doses to about 46.1 µM), usual class: cytotoxic; further: nearly all actives have a fitted effect of over 60% in size
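Cells are dispensed, compounds pinned in, plates held at 37 °C for 72 h, then CellTiter-Glo is added and luminescence read after 10 minutes. Cell line: parental KB-3-1 in phenol-red-free DMEM, 10% FBS.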
DT40 TDP1 no CPT – qHTS for Inhibitors of human tyrosyl-DNA phosphodiesterase 1 (TDP1): qHTS in cells in absence of CPT; DT40 Tdp1-/- hTDP1 cells, no CPT, ATP luminescence, 48 h; Potency, µM (titrated, usually from 46.2 µM), inactives show top-dose activity change, negative = growth inhibition, usual class: inhibitors; hit rate 15% among 420,000; AID 686978, 2013; further: nearly all actives have a fitted effect of over 55% in size
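No-CPT arm: Tdp1-/-;hTDP1 DT40 cells (400/well) plus compounds, incubated ≥48 hr at 37 °C. Readout CellTiter-Glo luminescence.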
HT1080 IDH1KD tx – qHTS for induction of synthetic lethality in tumor cells producing 2HG: qHTS for the HT-1080-IDH1KD cell line | AID 686971, 2013 | Potency, µM (doses to about 46.1 µM), for inactives: at the highest dose activity, negative = toxicity, actives largely listed as cytotoxic | hit rate 2% among 360,000 | HT-1080 IDH1 knockdown viability, ATP luminescence, 48 h;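 further: 0% = DMSO wells and -100% = cell-free medium wells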
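% activity derives from luminescence (CellTiter-Glo), normalised to DMSO and no-cell wells. HT-1080-IDH1KD cells, 750/well, had 48 h compound exposure at 37 °C.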
KB-V1 cytotox – qHTS assay for MDR1-selective chemotherapeutics: Primary screen using the drug-selected MDR subline cells KB-V1. hit rate 3.4% among 400,000. Potency, µM (top dose mostly 46.1 µM), hits mostly cytotoxic. KB-V1 MDR cells viability, CellTiter-Glo, 72 h; further: nearly all actives have a fitted effect of over 60% in size
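Potencies derive from concentration-effect curves fitted to normalized luminescence (CellTiter-Glo) of KB-V1 cells treated for 72 h at 37 degrees C in phenol-red-free DMEM containing 10% FBS.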
TDP1 cell CPT – qHTS for Inhibitors of human tyrosyl-DNA phosphodiesterase 1 (TDP1): qHTS in cells in presence of CPT; chicken DT40 Tdp1-/-;hTDP1 cells + 20 nM CPT, ATP luminescence, 48 h; Potency, µM (top dose mostly 46.2 µM), inactives show top-dose activity change, negative = growth inhibition, actives largely listed as inhibitors; hit rate 12% among 420,000; AID 686979, 2013; further: nearly all actives have a fitted effect of over 55% in size
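Chicken DT40 Tdp1-/- cells complemented with human TDP1, 400 cells/well, exposed to compounds plus 20 nM camptothecin for at least 48 h at 37 C; viability read as ATP content by CellTiter-Glo luminescence.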
* hit, by the source's call; i = inactive; ? = inconclusive; nt = not tested or not shown; [ ] = another dose, or the depositor's remark. Only some compounds are listed: those with a hit (about 19% of all), similar ones and a draw of the others. The call rests on the fitted dose curve; in most records, active means well fitted curve in the direction sought with a large enough effect; inconclusive means small, poorly fitted or top-dose-only effect, or another doubt; inactive means no such curve, though single readings can be large; an effect the other way counts as inactive or inconclusive. Unless noted, on the % scale 0 is the no-effect control and ±100 the full control effect; potency means the concentration at half of the fitted maximal effect.

SMILES	HT1080NT lethal	KB-3-1 tox	DT40 TDP1 no CPT	HT1080 IDH1KD tx	KB-V1 cytotox	TDP1 cell CPT
COc1ccc(NS(=O)(=O)c2cc3[nH]c(=O)c(=O)[nH]c3cc2C)cc1Cl	nt	i	-13%	nt	i	2%
O=C(Nc1ccc2c(c1)OCO2)c1cc(C2CCCCN2S(=O)(=O)Cc2ccccc2)on1 (stereo not drawn)	0%	i	-25%	-2%	i	-10%
Cc1cc(N2CCN(c3ccccc3Cl)CC2)n2cc(-c3ccccc3)nc2n1	-28%	?	?	?	16µM*	?
Clc1cccc(-c2ccc3nccn3c2)c1Cl	-14%	i	?	-5%	i	?
CC(C)(C)c1ccc(C(=O)NC(=S)Nc2nc3c(s2)CCCC3)cc1	-2%	?	29µM*	12%	i	26µM*
CC(C)N(C(=O)[C@H]1C[C@H](CC(=O)NCCCn2ccnc2)C(=O)N2CCc3c([nH]c4ccc(Cl)cc34)[C@]12C)C(C)C	-13%	i	18µM*	-28%	i	?
O=C(NCc1ccc2c(c1)OCO2)c1c(O)c2cccc3c2n(c1=O)CCC3	16%	i	-17%	3%	i	-4%
COc1ccc(N(CC(=O)NCCSCc2ccco2)S(=O)(=O)c2ccccc2)cc1Cl	-2%	nt	21µM*	1%	nt	15µM*
CN1C(=O)CC(C(=O)Nc2ccc(C(=O)O)cc2)SC1=Nc1ccc(Cl)cc1 (stereo not drawn)	nt	nt	-2%	nt	nt	4%
COc1cccc(OC)c1C(=O)Nc1ccc2c(c1)N(S(=O)(=O)c1cccs1)CCC2	-4%	i	1%	-15%	i	-4%
CCC[n+]1c(C)sc2c3c(ccc21)CCCC3	?	?	2.3µM*	?	i	1.8µM*
O=C(N/N=C/c1ccc[nH]1)c1ccc(COc2cccc3cccnc23)cc1	?	2.3µM*	-47%	5.2µM*	i	-16%
COc1cc(OC)c(OC)cc1CNCCCSc1nnnn1C	nt	i	-9%	nt	?	-2%
CC(C)Cn1c(C(C)C)nc([N+](=O)[O-])c1Sc1ccc(Cl)cn1	-2%	?	?	-13%	?	?
COc1ccc(NC(=S)N/N=C2\CC(C)(C)Oc3ccc(OC)cc32)cc1	-11%	i	4.1µM*	-21%	i	5.8µM*
COc1ccc(NC(=O)CCCN(C)S(=O)(=O)c2ccc(C)cc2)cc1	-3%	i	?	-3%	?	?
Cc1c(C(=O)O)cccc1-c1ccc(/C=C2/NC(=O)N(c3ccccc3)C2=O)o1	9%	i	?	-3%	i	?
Cc1ccc(NC(=O)Nc2cccs2)c(Cl)c1	-19%	i	?	-21%	i	-28%
C=CC[n+]1cccc2cc(Br)ccc21	nt	i	-17%	nt	i	-15%
O=C(NCCc1ccc(Cl)cc1)c1ccc2c(c1)N(Cc1ccccc1)C(=O)CS2	nt	nt	18µM*	nt	nt	16µM*
O=C(/C=C/c1ccc2c(c1)OCO2)Nc1nncs1	?	5.8µM*	-5%	1µM*	i	1%
COc1cccc(Cn2c(CNS(=O)(=O)c3ccc(F)c(Cl)c3)nc3cccnc32)c1	nt	nt	10µM*	nt	nt	?
